From PubChem BioAssay

Assay: probe aLefty1 binding on compound microarray – biochemical, small-molecule microarray, 635/667 nm fluorescence, primary screen (AID 1153);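 further: score merges spot fluorescence with signal-to-noise ratio from the scanned slide images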
Settings: higher = more signal

SMILES | composite z-score
C[N+](C)(C)CCCC[C@@H]1NC(=O)[C@@H]2C[C@H](C(=O)O)[C@H](c3cccc(OCCO)c3)N2C1=O | -0.286
COCCOC(=O)N1C(=O)[C@@]2(c3cc(C#CCC(C(=O)OC)C(=O)OC)ccc31)[C@H](c1ccc(OCCO)cc1)N1[C@H](c3ccccc3)[C@H](c3ccccc3)OC(=O)[C@H]1[C@@H]2C(N)=O | -0.147
Cc1cc(C)c(C(O)C2C=CC3C(=O)N(c4ccccc4)C(=O)C3N2Nc2ccc([N+](=O)[O-])cc2)c(C)c1 (stereo not given) | 0.703
O=C(CS)NCCCCCNC(=O)[C@@H]1C[C@@H]2C(=O)N3CCC[C@H]3C(=O)N2[C@@H]1c1ccc(O)cc1 | 0.109
C[C@@H]1ON(c2ccccc2)[C@H](c2ccccc2)[C@H]1C(=O)N1C(=O)OC[C@H]1Cc1ccccc1 | -0.294
[N-]=[N+]=Nc1ccccc1[C@@H]1OC(c2ccc(OCCCO)cc2)=N[C@]1(CCS(=O)(=O)c1ccccc1)C(=O)NCc1ccccc1 | 1.01
COc1ccc([Si](C)(C)[C@@H]2[C@@H](CC(=O)N(CCO)Cc3ccccc3)O[C@]3(C(=O)N(Cc4ccc(N5CCOC5=O)cc4)c4ccccc43)[C@H]2C)cc1 | -0.0891
COc1ccccc1CN1C(=O)c2ccccc2[C@@H](C(=O)NCC(C)C)[C@@H]1c1ccc(CO)cc1 | -0.0061
COC(=O)[C@@]1(Cc2ccc(F)cc2)[C@@H]2[C@@H](CC(=O)[C@H]2CC(=O)C(=O)N2CCCC2)CN1C(=O)c1ccccc1 | 1.33
CC1CC/C=C\[C@H]2OC34C=CCN(c5ccc(Cl)cc5)C(=O)[C@H]3N(C(CO)C(C)C)C(=O)[C@]4(C)C2C(=O)O1 (stereo not given in full) | 0.188
C=CCC(OC(C)=O)[C@@H]1[C@@H](N(Cc2cccc3ccccc23)C(=O)Cc2ccc(F)cc2)c2cc(OCCCO)ccc2N1C(=O)Cc1ccc(OC)cc1 (stereo not given in full) | 0.0789
COC(=O)[C@]1(Cc2ccccc2CN=[N+]=[N-])N=C(c2ccc(OCCCO)cc2)O[C@@H]1c1ccccc1 | 0.14
CCCc1cc2c(n1Cc1ccc(OC)cc1)C(C)C1CN(C(=O)c3ccccc3)C(C)(C(=O)OC)C21 (stereo not given) | 1.1
CN(C)C(=O)[C@@]1(CCC(=O)OC(C)(C)C)N=C(c2ccc(OCCCO)cc2)O[C@H]1c1ccccc1N=[N+]=[N-] | 0.646
CCN(CC)c1ccc(N2CC=CC34O[C@@H]5/C=C\CCCOC(=O)C5[C@H]3C(=O)N(CCCCCO)[C@@H]4C2=O)cc1 (stereo not given in full) | -0.0479
COC(=O)[C@@]1(Cc2ccc(F)cc2)[C@H]2c3cc(C(=O)N(C)C)n(CCSCCO)c3C[C@H]2CN1C(=O)c1ccccc1 | -0.0901
C=CCNC(=O)[C@@H]1[C@H]2C(=O)O[C@H](c3ccccc3)[C@H](c3ccccc3)N2[C@H](c2ccc(O)cc2)[C@@]12C(=O)Nc1ccc(C#CCCO)cc12 | -0.495
COC(=O)C(CC#Cc1ccc2c(c1)[C@]1(C(=O)N2)[C@H](c2ccccc2OCCO)N2[C@H](c3ccccc3)[C@H](c3ccccc3)OC(=O)[C@H]2[C@@H]1C(=O)Nc1nc2ccccc2s1)C(=O)OC | 0.361

SMILES | composite z-score
COC(=O)[C@@]1(Cc2ccc(OC)cc2)[C@H]2c3cc(C(=O)N4CCCC4)n(CCc4ccc(O)c(OC)c4)c3C[C@H]2CN1C(=O)c1ccccc1 | 0.128
CCOC(=O)C[C@H]1[C@H](OC(=O)c2ccccc2-c2ccccc2)[C@@H](NC(=O)c2ccccc2)c2cc(OCCCO)ccc2N1C(=O)Cc1ccc(OC)cc1 | -0.193
C=C(/C(=C/C[C@@H](OC(=O)c1ccncc1)c1ccccc1OCCO)c1cnc2ccccc2c1)C(C)C | 0.454
COCCOC(=O)N1C(=O)[C@@]2(c3cc(C#CCC(C(=O)OC)C(=O)OC)ccc31)[C@H](C(=O)N1CCCCCCC1)[C@H]1C(=O)O[C@H](c3ccccc3)[C@H](c3ccccc3)N1[C@@H]2c1ccc(O)cc1 | 2.46
NC(=O)NCC#Cc1ccc2c(c1)[C@]1(C(=O)N2)[C@H](c2ccc(OCCO)cc2)N2[C@H](c3ccccc3)[C@H](c3ccccc3)OC(=O)[C@H]2[C@@H]1C(=O)N1CCCCCCC1 | 2.86
C=C(CCCC)/C(=C/C[C@H](OC(=O)c1ccncc1)c1ccc(CO)o1)c1cc(C(=O)OC)ccc1OC | 0.178
O=C1N(CCS(=O)(=O)c2ccccc2)Cc2ccccc2C[C@@]12COC(c1ccc(OCCCO)cc1)=N2 | 0.153
C[N+](C)(C)CCCCNC(=O)[C@H]1C[C@H]2C(=O)NCC(=O)N2[C@H]1c1ccc(O)cc1 | 0.242
CC(C)N1C(=O)c2ccccc2[C@](C)(C(=O)O)[C@@H]1c1ccc(CO)cc1 | 0.0451
C[N+](C)(C)CCCCCCNC(=O)[C@@H]1C[C@@H]2C(=O)NCC(=O)N2[C@@H]1c1ccc(O)cc1 | 0.0984
COCCCNC(=O)[C@@]1(Cc2ccccc2CN=[N+]=[N-])N=C(c2ccc(OCCCO)cc2)O[C@H]1c1ccccc1N=[N+]=[N-] | 0.0643
COC(=O)[C@@]1(Cc2ccc(OC)cc2)[C@H]2c3cc(C(=O)N(C)C)n(CCF)c3C[C@H]2CN1C(=O)c1ccccc1 | 0.624
C=CCNC(=O)[C@H]1[C@@H]2C(=O)O[C@@H](c3ccccc3)[C@@H](c3ccccc3)N2[C@@H](c2ccc(OCCO)cc2)[C@]12C(=O)N(C(=O)OCCOC)c1ccc(C#CC3=CCCCC3)cc12 | 0.213
O=C1C2C=CC(C(O)c3cccc4ccccc34)N(Nc3ccccc3)C2C(=O)N1c1ccccc1 (stereo not given) | 0.528
COc1ccc(C#Cc2ccc3c(c2)[C@]2(C(=O)N3)[C@H](C(=O)O)[C@H]3C(=O)O[C@H](c4ccccc4)[C@H](c4ccccc4)N3[C@@H]2c2ccc(OCCO)cc2)cc1 | 0.33
C=CCOC(=O)[C@H]1[C@@H]2C(=O)O[C@@H](c3ccccc3)[C@@H](c3ccccc3)N2[C@@H](c2ccc(OCCOC(=O)[C@H]3C[C@H]4C(=O)N[C@@H](CCCCN(C)C)C(=O)N4[C@H]3c3ccc(O)cc3)cc2)[C@]12C(=O)Nc1ccccc12 | 1.13
COC(=O)[C@@]1(Cc2ccccc2)[C@H]2c3cc(C(=O)N(C)C)n(Cc4ccccn4)c3C[C@H]2CN1C(=O)c1ccccc1 | 0.378
